Screening results from PubChem.
Pin1 inhibitor: human Pin1 inhibition | Q13526 | Pin1 FP peptide displacement, HiFluor488, 10 min | Potency, µM (highest dose often 115 µM), for the others: top-dose activity, negative = inhibition, hits mostly inhibitors | 390,000 tested, 0.009% active | AID 504891; active means well fitted inhibition curve with a large enough effect in the polarisation, with a control signal flat, not every such curve was filed as active; inconclusive means small, poorly fitted or top-dose-only effect, or effect the other way, or a change in a side signal; inactive means no such curve, though single readings can be large or run the other way; the % refers to the polarisation; further: potency means the concentration at half of the fitted maximal effect; on the % scale 0 is the no-effect control and ±100 the full control effect
Target sequence (Q13526 whole entry, looked up): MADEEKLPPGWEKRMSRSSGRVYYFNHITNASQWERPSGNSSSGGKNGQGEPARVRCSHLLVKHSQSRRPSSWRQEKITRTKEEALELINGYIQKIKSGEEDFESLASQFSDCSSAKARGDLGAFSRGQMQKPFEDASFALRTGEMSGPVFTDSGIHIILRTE
GRP78 ERSR act: inducers of ER stress response in human glioma cells; U87-MG GRP78 promoter luciferase reporter, 16 h; Potency, µM, for inactives: top-dose activation, usual class: activators; 420,000 tested, 0.02% active; AID 602332; further: potency means the concentration at half of the fitted maximal effect; series mostly up to about 76 µM; % of control where 0% means no effect; nearly all actives have a fitted effect of over 35% in size
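Stably transfected U87-MG human glioma cells carrying a GRP78-based luminescent sensor were seeded at 1000 cells/well, pin-dosed with compounds and incubated 16 h. Luciferase reagent was then added, and end-point luminescence was read after 10 min at room temperature.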
PGK inhibitor: inhibitors of T. brucei phosphoglycerate kinase; PGK/GAPDH coupled, Kinase-Glo luminescence, 60 min; AID 602233; 380,000 tested, 0.043% active; Potency, µM (series often up to 57.5 µM), for inactives: at the top dose activity change, negative = inhibition, hits mostly inhibitors; P07378; further: potency means the concentration at half of the fitted maximal effect; on the % scale 0 is the no-effect control and ±100 the full control effect; nearly all actives have a fitted effect of over 60% in size
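Luminescent ATP detection (Kinase-Glo Plus) follows a 60-minute room-temperature incubation, with wells lacking PGK as controls. Buffer: 100 mM TEA (pH 7.6), 5 mM MgCl2, 0.01% Tween-20. Coupling enzyme GAPDH (100 nM final) supplies unstable 1,3-BPG in-well.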
FEN1 inhibitor: inhibitors of human flap endonuclease 1 | P39748 | Recombinant FEN1 flap cleavage, fluorescence, 15 min | Potency, µM (doses to about 114 µM), for inactives: top-dose activity change, negative = inhibition, usual class: inhibitors | 390,000 tested, 0.35% active | AID 588795; further: potency means the concentration at half of the fitted maximal effect; on the % scale 0 is the no-effect control and ±100 the full control effect; nearly all actives have a fitted effect of over 65% in size
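In this screen, 50 nM flap DNA substrate was added to 10 nM FEN1 pretreated with compound for 15 min at room temperature; cleavage was followed with reads at 0 and 15 min, and Hill fitting gave concentration–response parameters.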
WRN inhibitor: WRN helicase (human) inhibition; Q14191; WRN helicase unwinding, fluorescent forked duplex, kinetic; Potency, µM (series often up to 114 µM), inactives show at the highest dose activity change, negative = inhibition, actives largely listed as inhibitors; 360,000 tested, 0.46% active; AID 651768; further: potency means the concentration at half of the fitted maximal effect; on the % scale 0 is the no-effect control and ±100 the full control effect; nearly all actives have a fitted effect of over 55% in size
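Primary qHTS, 1536-well format. 20 nM WRN + compound, 15 min RT; start with 100 nM forked fluorophore/quencher duplex, 2 mM ATP (final); kinetic read ex 525/em 598 nm.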
PI5P4K alpha inh: blocks human PI5P4K alpha kinase activity; 330,000 tested, 1.2% active; AID 652105; P48426; PI5P4Kalpha enzyme, ADP-Glo luminescence, 60 min; active compounds read low; max response, %; active means max response of -50% or lower; inconclusive means between -30% and -50%; inactive means -30% or higher; further: value at the top dose of about 77 µM; on the % scale 0 is the no-effect control and ±100 the full control effect
Target sequence (P48426 whole entry, looked up): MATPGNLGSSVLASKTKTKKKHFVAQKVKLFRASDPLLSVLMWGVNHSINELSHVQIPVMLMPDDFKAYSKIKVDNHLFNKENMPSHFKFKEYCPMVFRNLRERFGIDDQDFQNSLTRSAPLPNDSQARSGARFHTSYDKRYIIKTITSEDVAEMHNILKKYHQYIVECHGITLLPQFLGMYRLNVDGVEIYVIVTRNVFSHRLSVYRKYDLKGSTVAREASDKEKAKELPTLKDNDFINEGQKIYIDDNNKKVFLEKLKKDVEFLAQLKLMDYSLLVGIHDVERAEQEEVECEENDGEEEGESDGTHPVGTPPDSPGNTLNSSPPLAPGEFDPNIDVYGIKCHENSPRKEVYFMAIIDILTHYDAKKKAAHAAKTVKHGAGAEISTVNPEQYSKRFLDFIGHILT
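Controls without substrate or without enzyme flank wells where PI5P4Kalpha converts substrate using 5 microM ATP (final). Incubation lasts 60 minutes at room temperature; ADP formed is read by ADP-Glo luminescence.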
The depositor's hits bear a star; i = inactive; u = inconclusive; x = not tested or not shown; [ ] = another dose, or the depositor's remark. Shown are actives, neighbours in structure and some others; about 1.3% of the full set was active somewhere. Unless noted, the call rests on the fitted dose curve; in most records, active means well fitted curve in the direction sought with a large enough effect; inconclusive means small, poorly fitted or top-dose-only effect, or another doubt; inactive means no such curve, though single readings can be large; an effect the other way counts as inactive or inconclusive.

SMILES	Pin1 inhibitor	GRP78 ERSR act	PGK inhibitor	FEN1 inhibitor	WRN inhibitor	PI5P4K alpha inh
O=C1CCc2cc(S(=O)(=O)Nc3ccc(F)c(Cl)c3)ccc2N1	1%	x	x	x	x	x
COc1ccc(Br)cc1C(=O)NC(=S)Nc1ccc(Cl)c(C(=O)O)c1	u	-1%	-5%	-5%	-16%	-65*
Cn1c(SCC2CCCO2)nnc1C1CCN(Cc2ccco2)CC1 (stereo not given)	x	-5%	x	x	x	x
N#CN1CCC(NS(=O)(=O)c2ccc(F)cc2)CC1	-1%	x	x	x	x	x
Cc1cnc(C(=O)OCC(=O)c2ccccc2)cn1	2%	1%	-6%	-8%	4%	-8
CC(=O)Nc1ccc(NC(=O)c2ccco2)cc1	-4%	9%	9%	-14%	1%	-3
Cc1ccc(Nc2cc(=O)[nH]c(=O)[nH]2)cc1C	-2%	4%	-1%	1%	-1%	-7
COc1ccc(-c2cccc3c2OC(CNC(=O)c2ccc4c(c2)OCO4)C3)nn1 (stereo not given)	x	2%	x	x	x	x
CCOc1cc(/C=C2/SC(=S)N(Cc3ccccc3)C2=O)ccc1O	59%	4%	-8%	-36%	35µM*	6
CC1N(C)c2cc(NC(=O)c3ccco3)ccc2C1(C)C (stereo not given)	u	-4%	6%	u	50µM*	x
CCn1c(SCC(=O)c2ccc(O)c(O)c2)nnc1-c1ccccc1	u	1%	-11%	4%	-31%	-16
S=c1[nH]nc(Nc2ccccc2Cl)s1	-10%	0%	-5%	-2%	-32%	-78*
O=C1NC(=Nc2ccc(O)cc2)S/C1=C/c1ccco1	3%	0%	-9%	-1%	-10%	u
Cc1ccc(NC(=O)CN2C(=O)S/C(=C\c3ccc(-c4cccc(C(=O)O)c4C)o3)C2=O)cc1C	u	1%	u	50µM*	u	u
COc1ccc(OC)c(-c2ccnc(-n3ncc(C(=O)N4CCN(CCO)CC4)c3C3CC3)n2)c1	x	-3%	x	x	x	x
O=C1CCCC2=C1C1(CCS(=O)(=O)C1)N=C(Nc1nc3ccccc3o1)N2 (stereo not given)	-2%	x	x	x	x	x
CCCCCCCCCCCCCC[n+]1ccc(C)cc1	x	-11%	x	x	x	x
COc1ccc(N(C(=O)c2ccc(OC)c(OC)c2)S(=O)(=O)c2ccc(Cl)cc2)cc1	u	-1%	i	89µM*	x	x
CC(=O)c1cccc(-c2ccnc3c2CC(C(=O)NCc2ccco2)O3)c1 (stereo not given)	x	-3%	x	x	-3%	u
CCc1ccccc1NC(=O)C1CCCN1S(=O)(=O)c1ccc(-c2ccc(=O)[nH]n2)s1 (stereo not given)	u	-3%	1%	14%	-4%[11.6 µM]	-59*
O=C(NCc1nc2ccccc2[nH]1)c1ccc(S(=O)(=O)N2CCOCC2)cc1	1%	-3%	22µM*	-2%	-2%	5
COc1cccc(C2c3c(ncn(-c4ccc(C)cc4)c3=N)Oc3ccc4ccccc4c32)c1 (stereo not given)	15%	x	x	x	x	x
Cc1cc(SCC(=O)NC2CCCCC2)nc2ccccc12	1%	-2%	-9%	1%	3%	-1
O=C(CCc1ccccc1)N/N=C/c1cccc(O)c1	1%	1%	3%	10%	-4%	1
CSCc1c(C(=O)OCC(=O)c2ccc[nH]2)oc2ccccc12	20%	1%	1%	-1%	-8%[11.6 µM]	-76*
SMILES	Pin1 inhibitor	GRP78 ERSR act	PGK inhibitor	FEN1 inhibitor	WRN inhibitor	PI5P4K alpha inh
NC1=NC(=Nc2cccc(S(N)(=O)=O)c2)c2ccccc21	2%	0%	-11%	-1%	4%	0
COc1ccc(CCNc2ncnc3sc(C(=O)N4CCCCC4)c(C)c23)cc1OC	x	-4%	x	x	x	x
CC1CCCC(C)N1S(=O)(=O)c1ccc(Cl)cc1 (stereo not given)	-14%	6%	i	38%	-2%	2
CC1=CC(=O)N(c2cccc3c(N4C(=O)C=C(C)C4=O)cccc23)C1=O	17%	-2%	-8%	-4%	-1%	-63*
O=C1NC(=Nc2ccc3ccccc3c2)S/C1=C/c1ccco1	66%	-1%	-5%	-8%	-4%[11.6 µM]	-55*
O=[N+]([O-])c1ccc(C=NNC(=S)NN=Cc2ccc([N+](=O)[O-])cc2)cc1	u	1%	-11%	u	56µM*	u
CN1C(=O)/C(=C/c2ccc(O)c([N+](=O)[O-])c2)NC1=S	-1%	4%	-16%	4%	-14%	-56*
Cc1cccc(C)c1Nc1nnc(SC/C(O)=C(\C#N)c2nc3ccccc3[nH]2)s1	13%	-1%	4%	-10%	-29%	-68*
COc1ccc(CNC(=O)c2cnn(-c3nccc(-c4ccco4)n3)c2C)cc1OC	x	3%	x	x	x	x
O=C(O)c1ccccc1C(=O)Nc1n[nH]c(=S)s1	-17%	-1%	-1%	-1%	-15%	x
CCn1c(SCC(=O)c2ccc(O)c(O)c2)nnc1-c1ccccc1OC	u	u	u	2%	20µM*	-17
O=C1CCC(=O)N1c1ccc(-c2nc3sc4c(c3c(=O)o2)CCC4)cc1	0%	0%	-5%	-2%	-2%	1
CCC(=O)OC1CCC2C3CCc4cc(O)ccc4C3CCC12C (stereo not given)	x	-5%	x	x	x	x
O=C(N/N=C/c1c[nH]c2ccccc12)c1cc(-c2cccc3ccccc23)n[nH]1	u	-4%	-4%	-29%	-8%	-56*
Cc1sc2nc3n(c(=O)c2c1C)CCCS3	-1%	-2%	i	1%	-3%	0
C=CCOc1ccc(/C=C2\C(=N)N3N=C(S(=O)(=O)CC)SC3=NC2=O)cc1OC	-4%	2%	i	-4%	-10%[11.6 µM]	u
COc1cc(/C=C2/C(=O)CNC2=O)ccc1O	37%	-1%	-3%	-2%	1%	-56*
COc1cc(/C=C2/C(=N)N3C(c4ccccc4)=CSC3=NC2=O)ccc1OCC(=O)O	-20%	4%	-6%	u	-5%[11.6 µM]	-52*
C/C(N)=C(/C#N)C(=O)CSc1nc2ccccc2c(=O)n1Cc1ccc(C)cc1	23%	-8%	-6%	-21%	-15%	-8
O=C(O)c1cc(N=Nc2c(O)[nH]c3ccc([N+](=O)[O-])cc23)ccc1Cl	9%	-3%	x	-3%	u	-73*
